# Data from PubChem BioAssay (NCATS).
# Values joined by “and” are separate entries in the source; they are usually repeats but may differ in a detail not shown here. Identical values can stand only once. Inconclusive results are not listed. A call without a number means that no potency is given here. Unmarked numbers belong to inactive results. Active and inactive are the calls of the source. Calls follow the shape of the dose curve; as a rule, active = well fitted curve in the direction sought with a large enough effect; inconclusive = small, poorly fitted or top-dose-only effect, or another doubt; inactive = no such curve, though single readings can be large; an effect the other way counts as inactive or inconclusive.
# Experiments:
# [1] = molecular target: Cytochrome P450 3A7 (Homo sapiens) (UniProt P24462); assay: Cytochrome P450 family 3 subfamily A member 7 (CYP3A7) small molecule antagonists: luciferase biochemical qHTS assay (AID 1963596); conditions: P450-Glo CYP3A7 enzyme luminescence, 1 h; series mostly up to 57.4 µM; also: nearly all actives have a fitted effect of over 40% in size
# Chain of Cytochrome P450 3A7 (Homo sapiens) (P24462 whole entry, looked up): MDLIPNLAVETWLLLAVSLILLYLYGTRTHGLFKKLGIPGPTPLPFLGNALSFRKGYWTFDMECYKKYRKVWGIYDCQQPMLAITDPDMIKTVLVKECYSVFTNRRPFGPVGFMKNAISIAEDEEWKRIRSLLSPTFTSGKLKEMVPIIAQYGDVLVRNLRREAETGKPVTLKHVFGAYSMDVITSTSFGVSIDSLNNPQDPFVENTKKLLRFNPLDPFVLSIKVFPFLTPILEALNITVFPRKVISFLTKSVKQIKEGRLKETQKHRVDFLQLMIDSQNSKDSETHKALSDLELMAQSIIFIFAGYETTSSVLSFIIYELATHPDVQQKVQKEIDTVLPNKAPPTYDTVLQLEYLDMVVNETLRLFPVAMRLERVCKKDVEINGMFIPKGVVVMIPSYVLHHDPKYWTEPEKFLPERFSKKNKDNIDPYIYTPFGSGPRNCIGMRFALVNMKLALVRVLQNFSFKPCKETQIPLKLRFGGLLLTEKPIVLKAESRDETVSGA
# Procedure, shortened: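 Recombinant CYP3A7 P450-Glo luminescent assay: enzyme-proluciferin substrate mix preincubated with compound 10 min at room temperature, reaction started with NADPH regeneration system for 1 h. Luciferin detected by luminescence; ketoconazole as positive control.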
# [2] = Viability qHTS for spleen associated tyrosine kinase inhibitor (SYKi) naive MV4-11 cells (AID 1963823); conditions: MV4-11 AML viability, CellTiter-Glo luminescence, 72 h; series mostly up to 45 µM; also: nearly all actives have a fitted effect of over 40% in size; also: potency is read from the fitted curve at half-maximal effect
# Procedure, shortened: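 SYK inhibitor-naive MV4-11 cells, 500 per well, exposed to compounds for 72 hr at 37 C, 5% CO2. Viability read as CellTiter-Glo luminescence after 10 min at room temperature.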
# [3] = Viability qHTS for spleen associated tyrosine kinase inhibitor (SYKi) drug resistant MV4-11 cells (AID 1963824); conditions: SYKi-resistant MV4-11 viability, CellTiter-Glo, 72 h; series mostly up to 45 µM; also: nearly all actives have a fitted effect of over 35% in size; also: potency is read from the fitted curve at half-maximal effect
# Procedure, shortened: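 CellTiter-Glo luminescence, read 10 min after reagent addition, reports viability after a 72 hr compound exposure. Cells are an MV4-11 line made resistant to SYK inhibition, seeded at 500 per well onto compound-containing plates.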
# [4] = Quantitative highthroughput screen to assess conditional lethalithy of NOMO1 cells grown in Human Plasma-Like Medium with dialyzed fetal bovine serum (HPLM+ds) (AID 1963878); conditions: NOMO1 AML cells in HPLM+ds, CellTiter-Glo viability, 48 h; series mostly up to 45.8 µM; also: nearly all actives have a fitted effect of over 35% in size; also: potency is read from the fitted curve at half-maximal effect
# Procedure, shortened: (§1)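 Each medium arm—HPLM with 10% dialyzed FBS, or RPMI1640 with 5 mM glucose and 10% untreated or dialyzed FBS—was screened against an 11-point, 3-fold compound titration for 48 h at 37 °C, with CellTiter-Glo luminescence as endpoint.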
# [5] = Quantitative highthroughput screen to assess conditional lethalithy of SEM cells grown in Human Plasma-Like Medium with dialyzed fetal bovine serum (HPLM+ds) (AID 1963882); conditions: SEM B-ALL cells in HPLM+ds, CellTiter-Glo viability, 48 h; series mostly up to 45.8 µM; also: nearly all actives have a fitted effect of over 35% in size; also: potency is read from the fitted curve at half-maximal effect
# Procedure, shortened: as §1
# [6] = Quantitative highthroughput screen to assess conditional lethalithy of SEM cells grown in RPMI1640 with dialyzed fetal bovine serum (RPMI+ds) (AID 1963884); conditions: SEM B-ALL cells, RPMI+dialyzed FBS, CellTiter-Glo viability, 48 h; series mostly up to 45.8 µM; also: nearly all actives have a fitted effect of over 35% in size; also: potency is read from the fitted curve at half-maximal effect
# Procedure, shortened: as §1
# [7] = Cellular viability qHTS for adrenocortical cancer (ACC) cell line SW-13 (AID 1963989); conditions: SW-13 ACC cells viability, CellTiter-Glo, 48 h; activity (max response): hits give low values;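 also: cells grown in serum-free medium with ITS supplement; nearly all actives have a fitted effect of over 65% in size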
# Procedure, shortened: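 48 h treatment, SW-13 in ITS/DMEM serum-free; doses up to 46 uM; readout CellTiter-Glo luminescence; curve fit four-parameter logistic.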
# [8] = Cellular viability qHTS for adrenocortical cancer (ACC) cell line NCI-H295R (AID 1963990); conditions: CellTiter-Glo ATP luminescence, 48 h; series mostly up to 46.1 µM; also: nearly all actives have a fitted effect of over 60% in size
# Procedure, shortened: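 Compound titrations (up to 46 uM final) are applied to NCI-H295R cultures for 48 h at 37C. Viable cell number is estimated by CellTiter-Glo signal, normalised to DMSO and doxorubicin controls.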
# [9] = Quantitative highthroughput screen to assess conditional lethalithy of P12 Ichikawa cells grown in Human Plasma-Like Medium with dialyzed fetal bovine serum (HPLM+ds) (AID 1963879); conditions: ATP luminescence, 48 h; Potency: viability; series mostly up to 45.8 µM; also: nearly all actives have a fitted effect of over 35% in size; also: potency is read from the fitted curve at half-maximal effect
# Procedure, shortened: as §1
# [10] = Quantitative highthroughput screen to assess conditional lethalithy of P12 Ichikawa cells grown in RPMI1640 with untreated serum (RPMI+s) (AID 1963881); conditions: ATP luminescence, 48 h; Potency: viability; series mostly up to 45.8 µM; also: nearly all actives have a fitted effect of over 35% in size; also: potency is read from the fitted curve at half-maximal effect
# Procedure, shortened: as §1
# [11] = Quantitative highthroughput screen to assess conditional lethalithy of SEM cells grown in RPMI1640 with unreated serum (RPMI+s) (AID 1963883); conditions: SEM B-ALL cells, CellTiter-Glo viability, 48 h; series mostly up to 45.8 µM; also: nearly all actives have a fitted effect of over 35% in size; also: potency is read from the fitted curve at half-maximal effect
# Procedure, shortened: as §1
# [12] = Quantitative highthroughput screen to assess conditional lethalithy of NOMO1 cells grown in RPMI1640 with dialyzed fetal bovine serum (RPMI+ds) (AID 1963877); conditions: NOMO1 in RPMI+dialyzed FBS viability, ATP luminescence, 48 h; series mostly up to 45.8 µM; also: nearly all actives have a fitted effect of over 30% in size
# Procedure, shortened: as §1
# [13] = Quantitative highthroughput screen to assess conditional lethalithy of P12 Ichikawa cells grown in RPMI1640 with dialyzed fetal bovine serum (RPMI+ds) (AID 1963880); conditions: ATP luminescence, 48 h; Potency: P12-Ichikawa viability; series mostly up to 45.8 µM; also: nearly all actives have a fitted effect of over 35% in size
# Procedure, shortened: as §1
# [14] = Quantitative highthroughput screen to assess conditional lethalithy of NOMO1 cells grown in RPMI1640 with untreated serum (RPMI+s) (AID 1963876); conditions: NOMO1 AML cells in RPMI+serum, CellTiter-Glo viability, 48 h; series mostly up to 45.8 µM; also: nearly all actives have a fitted effect of over 35% in size
# Procedure, shortened: as §1
structure (smiles),measurement,setting,value
Cn1nnc2c(C(N)=O)ncn2c1=O,Potency,[1],inactive
same,Potency,[2],inactive
same,Potency,[3],inactive
same,Potency,[4],18700 nM (active)
same,Potency,[5],332 nM (active)
same,Potency,[6],235 nM (active)
same,activity (max response),[7],-0.0469% and 5.28%
same,Potency,[8],inactive
COc1cccc2cc(-c3nc(C4CCC(C(=O)O)CC4)n4ncnc(N)c34)[nH]c12 (stereo not given),Potency,[1],inactive
same,Potency,[2],461 nM (active) and 366 nM (active)
same,Potency,[3],580 nM (active) and 461 nM (active)
same,Potency,[9],296 nM (active)
same,Potency,[10],590 nM (active)
same,Potency,[5],590 nM (active)
same,Potency,[11],935 nM (active)
same,Potency,[6],1180 nM (active)
N=C(N=C(N)N)N1CCOCC1,Potency,[1],inactive
same,Potency,[2],inactive
same,Potency,[3],inactive
same,Potency,[12],inactive
same,Potency,[4],inactive
same,Potency,[9],inactive
same,Potency,[13],inactive
same,Potency,[10],inactive
same,Potency,[5],inactive
same,Potency,[11],inactive
same,Potency,[6],inactive
same,activity (max response),[7],-4.25%
same,Potency,[8],inactive
CCCCOc1c(C(=O)c2c(F)cc(C)cc2F)cnc2n[nH]cc12,Potency,[1],inactive
same,Potency,[2],651 nM (active) and 1.32 µM (active)
same,Potency,[3],461 nM (active) and 468 nM (active)
same,Potency,[14],inactive
same,Potency,[4],inactive
same,Potency,[9],inactive
same,Potency,[13],inactive
same,Potency,[10],inactive
same,activity (max response),[7],-11.6%
Oc1ccc(C(O)CNCCCCCCNCC(O)c2ccc(O)c(O)c2)cc1O (stereo not given),Potency,[1],inactive
same,Potency,[2],inactive
same,Potency,[3],inactive
same,activity (max response),[7],-8.39%
CCCc1ncc(C(=O)O)s1,Potency,[1],inactive
same,Potency,[2],inactive
same,Potency,[3],inactive
same,activity (max response),[7],8.93%
NCCNCCNCCNCCN,"activity change, negative = inhibition",[1],14.5% [at 11.5 µM]
same,viability (% of control),[2],121% [at 9.25 µM]
same,"viability, % of control",[3],109% [at 9.25 µM]
same,activity (max response),[7],2.38%
